PubChem BioAssay
Calls of active or inactive are those of the source. Unless noted, no rule for the calls is given here.

How the values were obtained:
[1] = system: Wnt5a (protein binding on small-molecule microarray); assay: Wnt5a binders on small-molecule microarray, primary screen, biophysical, 635/667 nm fluorescence (AID 1142); details: 635 nm fluorescence, higher = more signal;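 also: fluorescence read at 667 nm with signal to noise per printed feature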
[2] = cell viability in Huh7 cells, primary screen, cytotoxicity control for HCV replication inhibitor project, CellTiter-Glo luminescence, basal, 48 h (AID 1143); details: Huh7 HCV replicon, higher = more signal, called active from +8 up or from −8 down;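 also: Huh7 hepatoma cells carrying a hepatitis C replication reporter with no stimulus; test concentration not given here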
[3] = P. aeruginosa biofilm formation inhibitors, primary screen, PAO1 strain, BacTiter-Glo luminescence, LB-PBS (AID 1144); details: 12 h, higher = more signal
[4] = CREB reporter modulators without forskolin, primary screen, cell-based, PC12, CRE-LacZ reporter, unstimulated (AID 1145); details: no forskolin, luminescence, 4.5 h, higher = more signal, called active from +8 up or from −8 down
[5] = CREB reporter modulators under forskolin, primary screen, cell-based, PC12, CRE-LacZ reporter, forskolin-stimulated (AID 1146); details: luminescence, 4.5 h, higher = more signal, called active from +8 up or from −8 down;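 also: PC12 cells with 6xCRE LacZ reporter stimulated by forskolin 10 µM; beta-galactosidase reporter signal reflecting CREB driven transcription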
[6] = molecular target: Streptavidin (Streptomyces avidinii) (UniProt P22629); assay: streptavidin binders on small-molecule microarray, primary screen, artefact control for SMM compound annotation, biophysical, 635/667 nm fluorescence (AID 1147); details: streptavidin binding, higher = more signal;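 also: signal reflects streptavidin binding to arrayed compounds as a control protein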
[7] = small-molecule binders of probe aInhba, primary screen, biochemical, small-molecule microarray, 635/667 nm fluorescence (AID 1148); details: higher = more signal;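 also: score merges 667nm spot fluorescence with signal-to-noise for antibody binding to printed compounds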
Torsin-1A (Homo sapiens) [8] = molecular target: Torsin-1A (Homo sapiens) (UniProt O14656); assay: torsin A binders from cell lysate, primary screen, small-molecule microarray, wild-type, 635/667 nm (AID 1149); details: COS7 hTOR1A-WT lysate, 635 nm fluorescence, higher = more signal
Torsin-1A (Homo sapiens) [9] = molecular target: Torsin-1A (Homo sapiens) (UniProt O14656); assay: small-molecule binders of mutant TOR1A in lysate, primary screen, cell lysate, small-molecule microarray, COS7 lysate, 635/667 nm fluorescence (AID 1150); details: COS7 hTOR1A mutant lysate, 635 nm fluorescence, higher = more signal;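 also: score pools 667 nm emission and signal to noise measuring lysate protein binding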
[10] = system: Sonic hedgehog protein (Shh); assay: small-molecule binders of Shh protein, primary screen, biochemical, small-molecule microarray, 635/667 nm fluorescence (AID 1151); details: small-molecule microarray binding, 635 nm fluorescence; higher = more signal;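 also: Shh protein binding to compounds spotted on small-molecule microarray slides; score combines spot fluorescence intensity with signal-to-noise across triplicate slides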

Sequence of Torsin-1A (Homo sapiens) (O14656 whole entry, looked up): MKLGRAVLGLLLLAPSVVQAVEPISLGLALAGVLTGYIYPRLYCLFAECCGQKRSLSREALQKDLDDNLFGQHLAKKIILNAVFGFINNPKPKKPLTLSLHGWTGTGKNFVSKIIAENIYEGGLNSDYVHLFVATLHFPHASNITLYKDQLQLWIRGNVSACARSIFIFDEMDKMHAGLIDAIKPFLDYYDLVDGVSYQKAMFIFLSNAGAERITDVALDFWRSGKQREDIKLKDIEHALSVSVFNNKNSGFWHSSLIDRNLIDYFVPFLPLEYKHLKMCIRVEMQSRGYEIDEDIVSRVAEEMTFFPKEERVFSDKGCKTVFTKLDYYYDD
Sequence of Streptavidin (Streptomyces avidinii) (P22629 whole entry, looked up): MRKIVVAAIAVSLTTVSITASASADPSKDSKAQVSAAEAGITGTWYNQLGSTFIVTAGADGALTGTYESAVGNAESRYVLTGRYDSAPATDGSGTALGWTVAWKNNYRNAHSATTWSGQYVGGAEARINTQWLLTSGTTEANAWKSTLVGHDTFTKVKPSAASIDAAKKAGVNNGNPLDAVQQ

SMILES	composite z-score [1]	z-score [2]	z-score [3]	z-score [4]	z-score [5]	composite z-score [6]	composite z-score [7]	composite z-score (Torsin-1A (Homo sapiens) [8])	composite z-score (Torsin-1A (Homo sapiens) [9])	composite z-score [10]
C=CC[C@@]1(C(=O)N2CCOCC2)N=C(c2ccc(OCCCO)cc2)O[C@@H]1c1ccccc1N=[N+]=[N-]	0.331	-4.09 (inactive)	-0.726 (inactive)	-0.333 (inactive)	-1.34 (inactive)	1.73	0.2	0.41	0.386	0.0055
C[N+](C)(C)CCCCCCNC(=O)[C@H]1C[C@H]2C(=O)N3CCC[C@H]3C(=O)N2[C@H]1c1ccc(O)cc1	-0.214	-2.61 (inactive)	-0.911 (inactive)	-0.813 (inactive)	-0.935 (inactive)	-0.715	0.0184	0.0048	0.599	1.92
O=C1N(CCS(=O)(=O)c2ccccc2)Cc2ccccc2C[C@]12N=C(c1ccc(OCCCO)cc1)O[C@@H]2c1ccccc1	0.775	-3.53 (inactive)	0.81 (inactive)	0.0686 (inactive)	-1.48 (inactive)	0.196	0.537	0.916	1.02	1.51
Cc1ccccc1C(O)C1C=CC2C(=O)N(C)C(=O)C2N1Nc1ccccc1 (stereo not given)	0.125	0.881 (inactive)	0.149 (inactive)	-0.522 (inactive)	-0.0967 (inactive)	1.69	0.112	0.0494	0.303	-0.0269
N#Cc1ccc(NN2C(C(O)C3CCCCC3)C=CC3C(=O)N(c4ccccc4)C(=O)C32)cc1 (stereo not given)	0.4	0.124 (inactive)	-0.984 (inactive)	0.808 (inactive)	1.47 (inactive)	1.75	0.134	0.439	0.361	-0.81
COCCOC(=O)N1C(=O)[C@@]2(c3cc(C#CCC(C(=O)OC)C(=O)OC)ccc31)[C@H](c1ccccc1OCCO)N1[C@H](c3ccccc3)[C@H](c3ccccc3)OC(=O)[C@H]1[C@@H]2C(N)=O	0.53	-3.11 (inactive)	0.451 (inactive)	1.16 (inactive)	2.17 (inactive)	0.0558	0.137	0.402	0.689	1.52
COC(=O)[C@@]1(Cc2ccc(OC)cc2)[C@H]2c3cc(C(=O)N4CCCC4)n(Cc4ccccn4)c3C[C@H]2CN1C(=O)c1ccccc1	0.782	-1.47 (inactive)	0.621 (inactive)	0.201 (inactive)	1.03 (inactive)	0.523	1.1	-0.367	1.05	-0.622
CC(=CC1CCCCC1)[C@@H](NC(=O)c1ccc(C(F)(F)F)cc1)c1ccc(-c2ccccc2)cc1	-0.239	-0.992 (inactive)	-0.019 (inactive)	0.587 (inactive)	0.618 (inactive)	1.03	0.105	-0.514	-0.336	-0.129
COCCOC(=O)N1C(=O)[C@@]2(c3cc(C#CCNC(N)=O)ccc31)[C@H](c1ccc(O)cc1)N1[C@H](c3ccccc3)[C@H](c3ccccc3)OC(=O)[C@H]1[C@@H]2C(=O)Nc1nc2ccccc2s1	0.327	-2.61 (inactive)	-2.43 (inactive)	-0.463 (inactive)	-1.5 (inactive)	0.454	-0.102	0.518	0.587	1.34
C=C[C@H](C)[C@@H](O)c1ccc(O)c2ccccc12	-0.302	-0.276 (inactive)	-0.501 (inactive)	-0.869 (inactive)	1.63 (inactive)	-0.785	-0.0471	-0.378	-0.0127	1.38
COC(=O)[C@@]1(Cc2ccccc2)N=C(c2ccc(OCCCO)cc2)O[C@H]1c1ccccc1N=[N+]=[N-]	0.805	-4.03 (inactive)	-0.0344 (inactive)	2.95 (inactive)	-1.52 (inactive)	-1.09	0.25	3.85	3.84	2.07
COc1ccc([Si](C)(C)[C@@H]2[C@@H](CCn3cc([C@H](O)c4ccccc4)nn3)O[C@]3(C(=O)N(Cc4ccc(N5C(=O)c6cccc7cccc5c67)cc4)c4ccccc43)[C@H]2C)cc1	-0.179	-4.7 (inactive)	0.364 (inactive)	1.22 (inactive)	-1.68 (inactive)	-0.378	-0.0762	-0.0204	-0.169	-0.0774
CCOC(=O)C1=CCC(c2ccc(C#N)cc2)N(S(=O)(=O)c2ccc(C)cc2)C1 (stereo not given)	0.445	-4.77 (inactive)	-0.0317 (inactive)	0.22 (inactive)	-0.986 (inactive)	1.87	0.211	0.375	0.709	0.409
CCCN1C(=O)[C@@]2(CCC(=O)OC(C)(C)C)N=C(c3ccc(OCCCO)cc3)O[C@H]2c2ccccc21	0.399	-4.47 (inactive)	-1.36 (inactive)	1.46 (inactive)	-1.6 (inactive)	0.0808	0.0319	-0.0821	0.408	1.5
